Screens: PubChem BioAssay, Center for Chemical Genomics, University of Michigan
Many of the other results were omitted from the sample, so hits are more common in it than they were.
Dicer inh = human Dicer pre-microRNA cleavage inhibition. Q9UPY3. cat-ELCCA pre-miR-21 Dicer processing, chemiluminescence; hits give high values. z-score at 25 µM. 6% of 47,000 active. AID 1347074; in the data active = z-score above about 3, passing the limit was not always enough;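 also: higher signal means more uncleaved substrate so more Dicer inhibition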
Hits are given with their value; 0 = inactive.

SMILES | Dicer inh
CC1CN(c2nc3ccccc3nc2SCC(=O)NC2CCCC2)CC(C)O1 (configuration not stated) | 0
CC(C)(C)OC(=O)NCCNC(=O)Nc1ccccc1C(F)(F)F | 0
CC1(C)CC(=O)C2=C(C1)Nc1ccccc1S2 | 4.06
CN1C(=O)c2cccc3cccc(c23)[S+]1c1ccccc1C(=O)O (configuration not stated) | 0
O=C(c1ccc(Cl)cc1)N1CCSC1=S | 0
O=C(Nc1nc2n(n1)C(c1ccc(Cl)cc1)C=C(c1ccccc1)N2)c1cccs1 (configuration not stated) | 0
O=C(CO/N=C/c1c(Cl)cccc1Cl)NNC(=O)c1cccc(Cl)c1 | 0
CCOC(=O)c1sc(Nc2nc(C)c(CC)c(OC)n2)nc1C | 0
CCOC(=O)c1sc2nc[nH]c(=O)c2c1C | 4.2
CC(C)Nc1c(-c2ccccc2)oc2ccc(C(=O)O)cc2c1=O | 0
COc1cccc(C2C(C(=O)OCC3CCCO3)=C(C)NC3=C2C(=O)CCC3)c1 (configuration not stated) | 0
CCOc1ccc(C2C(C(=O)OC)=C(C)NC3=C2C(=O)CC(c2ccc(OC)c(OC)c2)C3)cc1 (configuration not stated) | 3.2
Cc1ccc(S(=O)(=O)n2nc(C)cc2N)cc1 | 0
CC(=O)Nc1c(Cl)c(Cl)c(Cl)c(Cl)c1Cl | 0
O=C1CC(c2ccc(F)cc2)c2c(n[nH]c2-c2ccccc2)N1 (configuration not stated) | 0
Nc1nc(-c2cccnc2)nn1S(=O)(=O)c1ccccc1 | 0
Cc1cc(=O)oc2c1C(=O)CC(C)(C)C2 | 0
Nc1ccc(SCC(=O)O)c(C(=O)O)c1 | 0
COc1ccc(-c2noc(-c3ccc(OC)cc3)n2)cc1 | 0
Cc1cc(-c2noc(COc3ccc(F)cc3F)n2)c2ccccc2n1 | 0
O=S(=O)(c1ccc(-c2ccccc2)cc1)N1CCSC1c1ccccc1 (configuration not stated) | 3.84
Cc1sc2c(c1C)C(=O)/C(=C\Nc1cccnc1)S(=O)(=O)N2C | 0
C/C(=N\Nc1nc2c(c(=O)n(C)c(=O)n2C)n1Cc1ccccc1)c1ccncc1 | 0
COC(=O)CC1(C(=O)OC)Oc2ccc(Cl)cc2C(=O)N1c1ccc(F)cc1F (configuration not stated) | 0
Cc1cc2n(n1)C(c1cc(Br)ccc1O)Nc1c(C)cccc1-2 (configuration not stated) | 0
SMILES | Dicer inh
Cc1nc(C)c(-c2csc(Nc3cccc(O)c3)n2)s1 | 0
CC(=O)Oc1ccc2c(C)cc(=O)oc2c1 | 0
COc1ccc(-c2noc(-c3cccc4ccccc34)n2)cc1 | 0
Cn1nc(CC(=O)Nc2nnc(SCCC(=O)Nc3ccccc3)s2)c2ccccc2c1=O | 0
COc1nccnc1NS(=O)(=O)c1ccc(NC(=O)c2cc(Cl)cc(Cl)c2)cc1 | 0
COc1ccc(C2CC(=O)C3=C(C2)Nc2ccccc2NC3c2ccc(OC(C)=O)c(OC)c2)cc1 (configuration not stated) | 0
O=C(COC(=O)c1ccccc1Nc1ccccc1F)c1ccccc1 | 0
CS/C(NCc1ccco1)=C(/C#N)S(=O)(=O)c1ccc(Cl)cc1 | 0
Cc1ccc(Sc2cc(N3CCOCC3)c(C)cc2[N+](=O)[O-])cc1 | 0
O=C(NCc1ccc(F)cc1)c1nn2c(c1Cl)NC(c1ccco1)CC2C(F)(F)F (configuration not stated) | 5.1
Cc1cccc2[nH]c(-c3ccccc3)nc12 | 0
CC1CC(=O)N(Cc2ccc(Cl)cc2)C(=O)C1 | 4.73
Cc1cc(Br)cnc1N=CN(C)C | 3
O=C(O)c1ccc(-n2ccc(C(F)(F)F)n2)cc1 | 0
O=[N+]([O-])c1ccc(C(N2CCSCC2)N2CCSCC2)cc1 | 0
CCOc1ccc2nc(NC(=O)c3cccs3)sc2c1 | 4
O=C(Cn1cnc([N+](=O)[O-])n1)Nc1ccc(Cl)cc1 | 4.35
Cn1c(CSC2CN(C(c3ccccc3)c3ccccc3)C2)n[nH]c1=S | 0
Nc1nc(-c2ccccc2)cc(=O)[nH]1 | 0
CC(C)(C)OC(=O)/C(C#N)=C/C1CCCCC1 | 0
O=C1c2cccc3cccc(c23)C(=O)N1NCCO | 0
OC(CN1CCCCCC1)Cn1c2ccccc2c2ccccc21 (configuration not stated) | 0
CCOC(=O)c1c(NC(=O)C(C)Oc2ccc(OC)cc2)sc2c1CCC(C)C2 (configuration not stated) | 0
Cc1ncc(S(=O)(=O)Nc2cc(-c3ccccc3)nn2C)[nH]1 | 0
Cc1cc(C)nc(N2N=C(CSc3nnnn3-c3ccccc3)CC2=O)n1 | 0
SMILES | Dicer inh
CSc1sc(C(=O)Nc2ccccc2Cl)cc1-c1nc(-c2ccc(Cl)cc2)cs1 | 0
O=[N+]([O-])c1cccnc1Sc1cc(Cl)ccc1Cl | 0
Nc1cccc(-c2nc3cc4sc(-c5cccc(N)c5)nc4cc3s2)c1 | 0
N#CC1=C(N)Oc2n[nH]c(-c3ccccc3)c2C1c1ccc([N+](=O)[O-])s1 (configuration not stated) | 0
C=CCn1c(NCc2cc(Cl)ccc2O)nc2ccccc21 | 3.89
CCN(CC)Cc1c(O)ccc2c(=O)c(Oc3ccccc3Cl)c(C(F)(F)F)oc12 | 0
NC(=S)N/N=C/c1cccc(C(F)(F)F)c1 | 0
CCN1C(=O)C2(/C(=C(/O)c3ccc(C)cc3)C(=O)C(=O)N2CCOC)c2ccccc21 (configuration not stated) | 0
Cc1ccc(C(=O)c2ccccc2C(=O)O)cc1C | 0
Cc1nc(SCC(=O)c2ccc(Cl)cc2)[nH]c(=O)c1CCC(C)C | 0
Cc1ccc2nc(SCc3nc(-c4cccs4)no3)[nH]c2c1 | 0
CCOC(=O)c1cc2nc(Nc3ccc(OC)cc3)sc2s1 | 3.3
FC(F)(F)c1ccc(Oc2ccc(-c3nc(-c4ccc(Cl)s4)cs3)cc2)nc1 | 0
Cn1c(=O)c2c(-c3ccccc3)n(C(CO)(CO)CO)cc2n(C)c1=O | 0
COc1ccc(NC(=O)c2ccc([N+](=O)[O-])o2)cc1 | 0
CNC(=O)Nc1c(C)n(C)n(-c2ccccc2)c1=O | 0
CCCCCOC(=O)C1=C(C)NC2=C(C(=O)CCC2)C1c1ccc(OC)c(Br)c1 (configuration not stated) | 0
COc1ccc(OC)c(C2C(C(=O)OCC(C)C)=C(C)NC3=C2C(=O)CC(c2cccs2)C3)c1 (configuration not stated) | 3.1
Cc1cc(NC(=O)Nc2cc(S(=O)(=O)N(C)C)ccc2C)c(C(F)(F)F)o1 | 0
CCC(C)NC(=O)c1cnn2c1NC(c1ccc(Br)cc1)CC2C(F)(F)F (configuration not stated) | 0
CCOC(=O)/C(C#N)=C/NN(C)c1ccc(C(F)(F)F)cc1[N+](=O)[O-] | 0
CC1=CC(C)(C)Nc2ccc(OC(=O)COc3ccccc3)cc21 | 0
Cc1sc(N)nc1-c1ccc(CC(C)C)cc1 | 0
O=S(=O)(NNc1ncnc2ccsc12)c1ccc(Cl)cc1 | 0
NC1=NC(c2ccccc2)N2C(=N1)Sc1ccccc12 (configuration not stated) | 0
SMILES | Dicer inh
O=C(NC(=O)N1CCSC1)c1c(Cl)cccc1Cl | 0
CC1CCc2c(sc(NC(=O)Nc3ccc(Cl)cc3)c2C(N)=O)C1 (configuration not stated) | 0
Cc1ccc(S(=O)(=O)n2ccc3cc(N)ccc32)cc1 | 5.7
C#CC(O)(c1ccc(OC)cc1)c1ccccc1F (configuration not stated) | 4.1
O=C1CC(c2ccccc2)Cc2nc(NCc3ccco3)ncc21 (configuration not stated) | 3.94
CN(C)/C=N/c1c(C#N)cnn1-c1ccc(Cl)cc1 | 0
COC(=O)C(C)Sc1nc(C(=O)C(F)(F)F)c2ccccn12 (configuration not stated) | 0
CCOC(=O)C1(C)C(Br)=C(Nc2ccc(Cl)cc2)C(=O)N1c1ccccc1 (configuration not stated) | 0
Cc1ccc(Cn2ncc(Br)c2/C=N/NC(=S)NC(C)(C)C)cc1 | 0
O=C1/C(=C\c2ccccc2)N=C(c2ccccc2)N1c1ccccc1 | 0
COC(=O)c1c(NC(=O)CSc2ncnc3sc(C)c(C)c23)sc2c1CCCC2 | 0
N#Cc1ccc(C#CCOC(=O)Nc2ccccc2)cc1 | 0
COc1nccnc1NS(=O)(=O)c1ccc(NCc2cc(Br)ccc2O)cc1 | 6.31
CC12N=NCC1C(=O)N(c1ccc(Cl)cc1)C2=O (configuration not stated) | 3
